Hits are enriched below; roughly 0.87% of the tested compounds scored in any of these assays.
FBPA coupling cs = coupling enzyme interference in Giardia aldolase counter-screen; coupling enzyme system counterscreen, AmpLite Red fluorescence; activity change, negative = inhibition, % at 58.2 µM, hits read low; hit rate 0.67% among 290,000; in the data active = activity change below about -30%
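Counterscreen of the coupled detection system alone, without aldolase: glyceraldehyde-3-phosphate coupling enzymes plus AmpLite Red readout. Compounds at 57.5 uM final, 10 min RT preincubation, 20 min RT reaction, fluorescence 525/598 nm.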
EPAC2 antagonist = antagonists of human EPAC2; EPAC2 GEF exchange of Rap1B-BODIPY-GDP, fluorescence; Potency, µM (titrated, usually from 114 µM), most hits filed as inhibitors; hit rate 0.18% among 360,000; AID 720708; also: nearly all actives have a fitted effect of over 45% in size
EPAC1 antag = EPAC1 (human) antagonism; Potency, µM (highest dose often 115 µM), actives largely listed as inhibitors; hit rate 0.14% among 360,000; O95398; EPAC1 GEF assay, Rap1b-BODIPY-GDP exchange fluorescence; also: nearly all actives have a fitted effect of over 50% in size
Target sequence (O95398 whole entry, looked up): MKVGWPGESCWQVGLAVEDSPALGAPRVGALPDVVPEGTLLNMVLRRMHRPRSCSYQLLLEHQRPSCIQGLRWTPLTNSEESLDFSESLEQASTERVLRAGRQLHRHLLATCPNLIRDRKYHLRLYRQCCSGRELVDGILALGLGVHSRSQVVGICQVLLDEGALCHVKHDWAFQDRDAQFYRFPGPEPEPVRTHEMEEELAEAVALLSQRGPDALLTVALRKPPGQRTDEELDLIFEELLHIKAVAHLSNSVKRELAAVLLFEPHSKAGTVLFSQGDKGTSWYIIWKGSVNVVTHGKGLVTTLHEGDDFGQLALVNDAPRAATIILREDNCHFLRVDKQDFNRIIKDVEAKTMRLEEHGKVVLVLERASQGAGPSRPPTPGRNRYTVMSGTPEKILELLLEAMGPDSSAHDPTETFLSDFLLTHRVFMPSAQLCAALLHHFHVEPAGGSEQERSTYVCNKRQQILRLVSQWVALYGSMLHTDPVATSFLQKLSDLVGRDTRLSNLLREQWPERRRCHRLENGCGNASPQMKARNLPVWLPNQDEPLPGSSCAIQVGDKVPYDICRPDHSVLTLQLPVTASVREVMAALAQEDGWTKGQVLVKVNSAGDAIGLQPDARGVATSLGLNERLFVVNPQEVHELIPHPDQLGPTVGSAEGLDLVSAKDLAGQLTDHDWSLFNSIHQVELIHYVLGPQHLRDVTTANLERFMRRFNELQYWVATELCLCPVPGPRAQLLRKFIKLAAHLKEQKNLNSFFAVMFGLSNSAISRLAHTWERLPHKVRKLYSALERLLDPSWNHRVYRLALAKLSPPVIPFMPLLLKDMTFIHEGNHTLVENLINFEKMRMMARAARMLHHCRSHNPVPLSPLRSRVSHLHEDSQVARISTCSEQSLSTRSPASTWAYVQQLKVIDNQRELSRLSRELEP
EPAC2 agonist = EPAC2 (human) agonism; Potency, µM (highest dose often 154 µM), usual class: activators; EPAC2 activation, biochemical qHTS; response scale: 100% = 6.5 mM cAMP response; hit rate 0.079% among 360,000; AID 720711; also: nearly all actives have a fitted effect of over 50% in size
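Nucleotide exchange monitored as fluorescence drop when BODIPY-GDP leaves Rap1B. Reaction: 100 nM EPAC2, 250 nM RAP1B-BODIPY-GDP, 50 uM GDP, room temperature, kinetic read over 30 min. Activity expressed relative to 6.5 mM cAMP.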
USP1-UAF1 inh = inhibitors of human USP1/UAF1 deubiquitinase | AID 743255 | O94782 | hit rate 0.23% among 390,000 | recombinant USP1/UAF1, Ub-Rhodamine cleavage fluorescence | Potency, µM (doses to about 57.1 µM), hits mostly inhibitors; also: nearly all actives have a fitted effect of over 60% in size
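In this screen, compounds sit with the deubiquitinase complex (1nM) for 15 min at room temperature before Ub-Rho is added at 150nM final. Fluorescence rise is then followed for 6 reads every 60 seconds.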
EPAC1 ag = EPAC1 (human) agonism. O95398. AID 720707. hit rate 0.073% among 360,000. Potency, µM (top dose mostly 154 µM), most hits filed as activators. EPAC1 agonist qHTS, biochemical assay; response scale: 100% = response to 6.5 mM cAMP; also: nearly all actives have a fitted effect of over 60% in size
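Normalized to 6.5 mM cAMP, activity reflects EPAC1-catalysed release of BODIPY-GDP from Rap1B, followed kinetically over 30 min at 480 nm excitation, 540 nm emission. Reaction contained 100 nM EPAC1, 250 nM Rap1B-BODIPY-GDP, 50 uM GDP.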
Numbers stand for hits; [ ] = another dose, or the depositor's remark. Unless noted, calls follow the shape of the dose curve; as a rule, active = well fitted curve in the direction sought with a large enough effect; inconclusive = small, poorly fitted or top-dose-only effect, or another doubt; inactive = no such curve, though single readings can be large; an effect the other way counts as inactive or inconclusive.

How did CC(C)C(C(=O)O)N1C(=O)/C(=C/C=C/c2ccco2)SC1=S (stereo not given) do in these assays?
FBPA coupling cs: inactive; EPAC2 antagonist: inactive; EPAC1 antag: 56µM; EPAC2 agonist: inactive; USP1-UAF1 inh: inconclusive; EPAC1 ag: inactive

How did Cc1cc(C)cc(NC(=O)C2CCCN(S(=O)(=O)c3cccc4nsnc34)C2)c1 (stereo not given) do in these assays?
USP1-UAF1 inh: inactive

Results for CC1CCN(C(=O)COc2ncnc3ccccc23)CC1 ?
FBPA coupling cs: inactive; EPAC2 antagonist: inactive; EPAC1 antag: inactive; EPAC2 agonist: inactive; USP1-UAF1 inh: inactive; EPAC1 ag: inactive

What do the screens show for `Cc1nc2sc(C)c(C)c2c(=O)o1`?
FBPA coupling cs: inactive; EPAC2 antagonist: inactive; EPAC1 antag: inactive; EPAC2 agonist: inactive; USP1-UAF1 inh: inactive; EPAC1 ag: inactive

How did Cc1ccnc(NS(=O)(=O)c2ccc(NC(=O)Cc3c(F)cccc3Cl)cc2)n1 do in these assays?
FBPA coupling cs: inactive; EPAC2 antagonist: inconclusive; EPAC1 antag: inactive; EPAC2 agonist: inactive; USP1-UAF1 inh: inactive; EPAC1 ag: inactive

Results for Cc1ccc2c(c1)-c1c(cnn1CC(=O)N1CCN(c3cccc(C(F)(F)F)c3)CC1)CO2 ?
USP1-UAF1 inh: inactive

What do the screens show for `O/N=C1\CCCc2oc3c(c21)CCCC3`?
FBPA coupling cs: -31; EPAC2 antagonist: inactive; EPAC1 antag: inactive; EPAC2 agonist: inactive; USP1-UAF1 inh: inactive; EPAC1 ag: inactive

How did Cc1nn(C)c(C)c1NC(=O)c1ccc(Br)o1 do in these assays?
FBPA coupling cs: inactive; EPAC2 antagonist: inactive; EPAC1 antag: inactive; EPAC2 agonist: inactive; USP1-UAF1 inh: inactive; EPAC1 ag: inactive

How did COc1ccc2c(c1OC)C(=O)OC2 do in these assays?
FBPA coupling cs: inactive; EPAC2 antagonist: inactive; EPAC1 antag: inactive; EPAC2 agonist: inactive; USP1-UAF1 inh: inactive; EPAC1 ag: inactive

What do the screens show for `CC1CCN(S(=O)(=O)c2ccc3c(c2)N(CC(=O)NCCCOC(C)C)C(=O)CO3)CC1`?
FBPA coupling cs: inactive; EPAC2 antagonist: inactive; EPAC1 antag: inactive; EPAC2 agonist: inactive; USP1-UAF1 inh: inactive; EPAC1 ag: inactive

What do the screens show for `CC1CCN(C(=O)c2c(NC(=O)c3ccccc3Cl)sc3c2CCC(C(C)(C)C)C3)CC1` (stereo not given)?
USP1-UAF1 inh: inactive

How did Cc1ccc2cccc(Oc3ncnc4scc(-c5ccc(Cl)cc5)c34)c2n1 do in these assays?
FBPA coupling cs: inactive; EPAC2 antagonist: inactive; EPAC1 antag: inactive; EPAC2 agonist: inactive; USP1-UAF1 inh: 14µM; EPAC1 ag: inactive

How did COc1ccc(OC)c(CCNC(=O)Cn2cccc2C(=O)c2ccccc2)c1 do in these assays?
FBPA coupling cs: inactive; EPAC2 antagonist: inactive; EPAC1 antag: inactive; EPAC2 agonist: inactive; USP1-UAF1 inh: inactive; EPAC1 ag: inactive

How did CCCS(=O)(=O)c1c(S(=O)(=O)CCC)c2c(N)cccn2c1C(=O)c1ccc(F)cc1 do in these assays?
FBPA coupling cs: -38; EPAC2 antagonist: inactive; EPAC1 antag: inactive; EPAC2 agonist: inactive; USP1-UAF1 inh: inactive; EPAC1 ag: inactive

Results for CC[n+]1c(/C=C/N(C)c2ccccc2)oc2ccc(Cl)cc21 ?
FBPA coupling cs: -32.5; EPAC2 antagonist: inactive; EPAC1 antag: inactive; EPAC2 agonist: inactive; USP1-UAF1 inh: inactive; EPAC1 ag: inactive

What do the screens show for `COc1cc(OC)c(NC2=CC(=O)C(=O)c3ccccc32)cc1Cl`?
FBPA coupling cs: -50; EPAC2 antagonist: inactive; EPAC1 antag: inactive; EPAC2 agonist: inactive; USP1-UAF1 inh: 18µM; EPAC1 ag: inactive

How did COC(=O)CSc1nc(C)cc(Oc2ccccc2)n1 do in these assays?
FBPA coupling cs: inactive; EPAC2 antagonist: inactive; EPAC1 antag: 50.1µM; EPAC2 agonist: inactive; USP1-UAF1 inh: inactive; EPAC1 ag: inactive

How did COc1cc(NC(=S)N2CCN(CCO)CC2)c(OC)cc1Cl do in these assays?
FBPA coupling cs: inactive; EPAC2 antagonist: inactive; EPAC1 antag: inactive; EPAC2 agonist: inactive; USP1-UAF1 inh: inactive; EPAC1 ag: inactive

What do the screens show for `C=CCn1c(N)c(C(=O)OCCC)c2nc3ccccc3nc21`?
FBPA coupling cs: inactive; EPAC2 antagonist: inactive; EPAC1 antag: inactive; EPAC2 agonist: inactive; USP1-UAF1 inh: inactive; EPAC1 ag: inactive

How did CN1CCS/C1=C/C=C1\SC(=S)N(CC(=O)O)C1=O do in these assays?
FBPA coupling cs: inactive; EPAC2 antagonist: inconclusive; EPAC1 antag: inactive; EPAC2 agonist: inactive; USP1-UAF1 inh: 25µM; EPAC1 ag: inconclusive

How did O=C(Nc1nccs1)c1ccc(Cl)c(S(=O)(=O)N2CCCCC2)c1 do in these assays?
FBPA coupling cs: inactive; EPAC2 antagonist: inactive; EPAC1 antag: inactive; EPAC2 agonist: inactive; USP1-UAF1 inh: inactive; EPAC1 ag: inactive

What do the screens show for `CCC(=O)N(C1=C(NC(C)C)C(=O)c2ccccc2C1=O)C(C)C`?
FBPA coupling cs: -33.8; EPAC2 antagonist: inactive; EPAC1 antag: inactive; EPAC2 agonist: inactive; USP1-UAF1 inh: inconclusive; EPAC1 ag: inactive

How did COc1ccc(S(=O)(=O)Nc2nc3ccccc3nc2NCc2ccc3c(c2)OCO3)cc1 do in these assays?
FBPA coupling cs: inactive; EPAC2 antagonist: inactive; EPAC1 antag: inactive; EPAC2 agonist: inactive; USP1-UAF1 inh: inactive; EPAC1 ag: inactive

Results for Nc1ccc2nc3c(=O)n(CCc4ccccc4)c(=O)[nH]c3nc2c1 ?
FBPA coupling cs: inactive; EPAC2 antagonist: inactive; EPAC1 antag: inactive; EPAC2 agonist: 63µM; USP1-UAF1 inh: 16µM; EPAC1 ag: 112µM

What do the screens show for `COc1ccc(C2=CC(=O)C[C@H](CN3C(=O)c4ccccc4C3=O)N(C(=O)OC(C)(C)C)O2)cc1`?
EPAC2 antagonist: inconclusive; EPAC1 antag: inactive; EPAC2 agonist: inactive; USP1-UAF1 inh: inactive; EPAC1 ag: inactive

How did CC1(C)OC(C)(C)/C(=C/Nc2ccc(O)cc2)C1=O do in these assays?
FBPA coupling cs: -44; EPAC2 antagonist: inactive; EPAC1 antag: inactive; EPAC2 agonist: inactive; USP1-UAF1 inh: inconclusive; EPAC1 ag: inactive

How did Cc1ccc(-n2nc3c(c2NC(=O)c2ccc(Br)o2)CSC3)c(C)c1 do in these assays?
FBPA coupling cs: -35; EPAC2 antagonist: inactive; EPAC1 antag: inactive; EPAC2 agonist: inactive; USP1-UAF1 inh: inactive; EPAC1 ag: inactive

Results for COCCCn1c(=O)/c(=C\c2ccccc2OC(F)F)s/c1=C(/C#N)C(=O)NC(C)C ?
FBPA coupling cs: inactive; EPAC2 antagonist: inactive; EPAC1 antag: inactive; EPAC2 agonist: inactive; USP1-UAF1 inh: inactive; EPAC1 ag: inactive

How did COc1ccc(N2C(=NC(=O)CC3CCCCC3)SC3CS(=O)(=O)CC32)cc1 (stereo not given) do in these assays?
FBPA coupling cs: inactive; EPAC2 antagonist: inactive; EPAC1 antag: inactive; EPAC2 agonist: inactive; USP1-UAF1 inh: inactive; EPAC1 ag: inactive

High-throughput results deposited in PubChem BioAssay by National Center for Advancing Translational Sciences (NCATS).
